USP2a inh: blocks human ubiquitin-specific protease USP2a | O75604 | USP2 core, Ub-CHOP2 coupled fluorogenic reporter, 485/531 | Potency, µM (doses to about 38.3 µM), for inactives: top-dose activity change, negative = inhibition, actives largely listed as inhibitors | actives 0.01% (n = 330,000);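 note: potency is the fitted concentration of half-maximal effect; plate controls were DMSO wells for no effect and full inhibition by NEM control for full effect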
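USP2 core (10nM final) preincubated 30min RT with compound in 20mM Tris-HCl pH 8.0, 2mM CaCl2, 2mM beta-mercaptoethanol, 0.05% CHAPS; 25nM Ub-CHOP2 plus 25nM reporter substrate added, fluorescence (Ex485/Em531) read after 60min.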
USP1 inh: USP1/UAF1 (human) deubiquitinase inhibition. recombinant USP1/UAF1, Ub-Rhodamine cleavage fluorescence. Potency, µM (highest dose often 57.1 µM), inactives show top-dose activity change, negative = inhibition, actives largely listed as inhibitors. actives 0.23% (n = 390,000). AID 743255; note: potency is the fitted concentration of half-maximal effect; % is set by controls: 0 for no effect and ±100 for the full control effect; nearly all actives have a fitted effect of over 60% in size
Target sequence (O94782 whole entry, looked up): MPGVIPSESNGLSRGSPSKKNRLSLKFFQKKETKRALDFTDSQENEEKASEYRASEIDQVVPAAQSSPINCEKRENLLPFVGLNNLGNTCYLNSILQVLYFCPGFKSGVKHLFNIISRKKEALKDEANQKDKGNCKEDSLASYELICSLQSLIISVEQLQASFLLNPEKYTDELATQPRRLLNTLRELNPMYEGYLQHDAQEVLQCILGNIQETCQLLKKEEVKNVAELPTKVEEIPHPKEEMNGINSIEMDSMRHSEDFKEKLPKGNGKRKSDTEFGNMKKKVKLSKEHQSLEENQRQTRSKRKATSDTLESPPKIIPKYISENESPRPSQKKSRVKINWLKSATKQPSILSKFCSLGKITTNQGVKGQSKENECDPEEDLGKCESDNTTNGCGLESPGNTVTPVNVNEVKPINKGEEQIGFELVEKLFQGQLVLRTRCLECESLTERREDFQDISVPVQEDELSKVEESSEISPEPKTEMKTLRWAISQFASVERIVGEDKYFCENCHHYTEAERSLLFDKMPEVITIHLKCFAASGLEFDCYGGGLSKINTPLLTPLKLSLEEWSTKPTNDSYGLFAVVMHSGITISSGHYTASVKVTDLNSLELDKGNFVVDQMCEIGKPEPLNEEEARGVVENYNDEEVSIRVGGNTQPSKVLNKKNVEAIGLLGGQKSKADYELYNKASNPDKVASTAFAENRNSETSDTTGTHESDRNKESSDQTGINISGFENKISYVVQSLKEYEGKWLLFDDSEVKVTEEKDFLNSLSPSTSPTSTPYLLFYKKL
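Step one: compound is pinned into 1nM USP1/UAF1 in HEPES pH 7.8 buffer with TCEP. Step two: 15 min room-temperature incubation. Step three: Ub-Rho (150nM final) starts cleavage, tracked by fluorescence over six one-minute reads.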
ATXN2 expr inh: reduces ATXN2 reporter expression in HEK-293 cells. HEK-293 ATXN2-luciferase reporter, luminescence, 24 h. Potency, µM (titrated, usually from 57 µM), inactives show top-dose activity change, negative = inhibition, usual class: inhibitors. actives 0.72% (n = 360,000). AID 1745845; note: potency is the fitted concentration of half-maximal effect; % is set by controls: 0 for no effect and ±100 for the full control effect; nearly all actives have a fitted effect of over 55% in size
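qHTS (up to 57 uM final) was run with 24 h compound exposure of reporter cells at 37 °C. Each well was multiplexed: SteadyGlo luminescence measured ATXN2-luciferase expression after a fluorogenic Gly-Phe-AFC viability readout (25 uM final).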
S2 tox: reduces viability in counter-screen for ATXN expression inhibitors | Potency, µM (series often up to 56.7 µM), hits mostly cytotoxic | actives 0.49% (n = 400,000) | S2 cells (HEK-293 line with an ATXN2-luciferase reporter) viability, CellTiter-Fluor protease fluorescence, 24 h | AID 651635; note: potency is the fitted concentration of half-maximal effect; nearly all actives have a fitted effect of over 40% in size
IL-1B inflam inh: blocks inflammasome-driven IL-1 beta release. THP-1 LPS/ATP IL-1B secretion, AlphaLISA, 16 h; hits give low values. activity change, % at 57.5 µM. actives 4.7% (n = 360,000); in the data active = activity change below about -50%; inconclusive = mostly about -30% to -49%; note: % is set by controls: 0 for no effect and ±100 for the full control effect
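Secreted IL-1B measured by AlphaLISA bead assay after 16 h compound exposure of THP-1 cells; compounds (final up to 57.5 uM) added 1 h before LPS (250 ng/mL) and ATP (1.25 mM) stimulation; lower signal means less secretion.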
Numbers without * were called inactive; i = inactive; ? = inconclusive; · = no result shown; [ ] = dose if it differs, or a comment. Sampled rows, rich in hits. Any-hit rate of the full collection: about 4.8%. Unless noted, calls come from the whole dose curve; as a rule, active = well fitted curve in the direction sought with a large enough effect; inconclusive = small, poorly fitted or top-dose-only effect, or another doubt; inactive = no such curve, though single readings can be large; an effect the other way counts as inactive or inconclusive.

SMILES	USP2a inh	USP1 inh	ATXN2 expr inh	S2 tox	IL-1B inflam inh
CC(C(=O)Nc1ccccc1-c1ccccc1)N1CCN(Cc2ccccc2)CC1 (centres undefined)	0%	-18%	-7%	i	-54*
COc1ccc(CNC(=O)C2CCN(S(=O)(=O)c3ccc4c(ccn4C)c3)CC2)cc1	·	-12%	16%	i	·
COc1ccc2oc(C(=O)OCc3c(C)noc3C)c(C)c2c1	4%	-9%	-15%[11.3 µM]	i	-107*
O=C(NNC(=S)Nc1ccc(F)cc1)c1cccc([N+](=O)[O-])c1	1%	-10%	-12%	i	-16
CCOc1cccc2sc(N(CCN(C)C)C(=O)c3ccc4ccccc4c3)nc12	3%	-15%	-14%	i	-101*
N#Cc1c(NC(=O)c2ccc(Br)o2)n(-c2ccccc2)c2nc3ccccc3nc12	-1%	6.3µM*	-6%	i	42
Cc1cc(Br)ccc1NC(=O)CN(C)C(=O)c1cccc(S(=O)(=O)N2CCN(C)CC2)c1	·	-14%	-16%	i	21
OCCN1CCN(c2nc(-c3ccccc3O)nc3ccccc23)CC1	1%	-15%	?	i	-82*
CC(=O)Nc1cccc(-c2csc(Nc3ccccn3)n2)c1	-4%	-4%	71%	i	-13
O=C1NC[C@@H](Cc2cccc3ccccc23)N(CCc2cc(C(F)(F)F)cc(C(F)(F)F)c2)C1=O	-14%	?	?	·	-51*
CCNC(=O)COc1ccc(/C=C2\COc3ccccc3C2=O)cc1OC	1%	-13%	?	?	-102*
CC1CCCCN1C(=O)COC(=O)/C=C/c1ccc2ccccc2n1 (centres undefined)	1%	-17%	·	?	-54*
Cc1cc(C)nc(NC(=O)c2ccc(COc3ccccc3Cl)cc2)c1	0%	-14%	?	i	-62*
COC(=O)c1c(C)nc2ccccc2c1C(=O)O	1%	-7%	10%	i	-3
COc1ccc2[nH]c3c(c2c1)CCN1C(=O)C(CC(=O)NC/C=C(\C)CCC=C(C)C)C[C@H](C(=O)N(C(C)C)C(C)C)[C@@]31C (some centres undefined)	2%	-32%	2%	i	-64*
O=C1Nc2ccc(Cl)cc2/C1=C/C1CC=CCC1 (centres undefined)	1%	-19%	-26%	?	-90*
CCC(=O)Nc1ccc(SC#N)cc1C	3%	?	-14%	?	-101*
Cc1ccc(C(=O)CSc2nnc3ccccn23)c(C)c1	-1%	-5%	-17%	i	20
N#Cc1cc(C(=O)c2cc(Br)ccc2O)cn(C2CCCCC2)c1=O	3%	-11%	?	?	-80*
Cc1ccc(OC(C)C(=O)N2CC(=O)Nc3ccccc32)c(C)c1 (centres undefined)	0%	-21%	4%	i	10
COc1ccc(-n2nc3c(N4CCCC(C(=O)NCCc5ccc(C)cc5)C4)nnc(C)c3c2C)cc1 (centres undefined)	·	-30%	?	?	·
c1ccc(COc2cccc(-c3cc4nc(NCCc5ccncc5)ccn4n3)c2)cc1	·	·	?	?	-60*
COc1ccc(C(=O)NCC(c2cccnc2)N2CCc3ccccc3C2)cc1 (centres undefined)	·	-7%	·	·	·
COc1ccc(C(=O)NCCSc2c[nH]c3ccccc23)cc1OC	·	3%	-20%	i	·
Cn1c(-c2c(N)n(CCc3ccccc3)c3nc4ccccc4nc23)nc2ccccc21	-13%	28µM*	-15%	·	-8
SMILES	USP2a inh	USP1 inh	ATXN2 expr inh	S2 tox	IL-1B inflam inh
C=CCOc1ccc2ccccc2c1CNCCCN1CCOCC1	0%	-4%	-4%	i	-10
Oc1ccccc1CN(Cc1ccco1)CC(O)COCc1ccc(Cl)cc1 (centres undefined)	-3%	-2%	-16%	i	-99*
COc1ccc(CN(C)S(=O)(=O)c2c(C)noc2C)cc1OC	-1%	-2%	9%	i	34
CCOc1ccc(N=C2Sc3nc4ccc(C)cc4cc3CN2CCOC)cc1	0%	-21%	-22%	i	-10
CCOc1cc(CNc2ccc(O)cc2)cc(Br)c1OCc1ccccc1F	-4%	?	?	?	-63*
CCC(=O)N1CCN(c2ccc(NC(=S)NC(=O)c3ccc(OC)c([N+](=O)[O-])c3)cc2)CC1	1%	-1%	-26%	i	-10
Cc1ccc(CN(Cc2ccc(C)o2)C(=S)NCC(=O)O)cc1	4%	-12%	-2%	i	0
Cc1ccc(Cl)c(OCCCCN(C)Cc2ccccc2)c1	1%	-13%	?	·	-57*
CCOC(=O)c1c(NC(=O)c2ccc(S(=O)(=O)N(C)C3CCCCC3)cc2)sc2c1CCN(C(C)C)C2	·	68%	-11%	·	·
CCCN(CCC)S(=O)(=O)c1ccc(Cl)c([N+](=O)[O-])c1	1%	-1%	?	24µM*	-103*
CCN(CC(=O)NCc1cccs1)C(=O)/C=C/c1cccc(Cl)c1Cl	1%	-16%	3%	i	-2
C=Cc1ncc(OC)c2c1[nH]c1ccccc12	1%	-22%	?	·	-107*
CCCCCN1CC(=O)N2Cc3[nH]c4ccccc4c3C[C@H]2C1=O	0%	-17%	-5%	i	-59*
CCCc1c(-c2cccc(Br)c2)ncn1Cc1ccccc1OC	·	·	-38%	?	-17
COc1cc(CNC(C)C23CC4CC(CC(C4)C2)C3)ccc1OCC(=O)NC(C)(C)C (centres undefined)	4%	-18%	-38%	?	-88*
CCc1ccc(C(c2c(C)nn(-c3ccccc3)c2N)c2c(C)nn(-c3ccccc3)c2N)cc1	2%	-16%	-7%	?	-67*
CSc1nnc(CCNC(=O)c2ccccc2C(F)(F)F)n1-c1ccc(F)cc1	·	·	·	i	·
COc1cccc(NC(=O)Nc2nc(SC)ns2)c1	2%	-23%	42%	i	-98*
Cc1cc(Nc2ccccc2Cl)c2ccccc2n1	·	-4%	?	i	-96*
CCC(CC)C(=O)N1c2ccc(F)cc2CCC1C (centres undefined)	-3%	0%	-9%	i	20
COC(=O)C1CCN(Cc2ccc3c(c2)CN(C(=O)c2cc(C)oc2C)CCO3)CC1	·	·	·	i	·
Cc1cccc2nc(-c3ccccc3)nc(N[C@@H](CO)c3ccccc3)c12	-8%	-21%	-14%	i	-63*
COc1ccccc1-c1ccc(SCc2ccccc2)nn1	1%	-4%	33%	i	55
Cc1ccccc1CN(CC(=O)Nc1cccc([N+](=O)[O-])c1)S(=O)(=O)c1ccc(Cl)cc1	3%	-10%	-35%	?	?
CC[C@H](C)[C@@H](NC(=O)O[C@@H]1C(=O)c2cc(Br)ccc2O[C@H]1c1cccc(OC)c1)C(=O)OC	-3%	?	9%	i	-26
CN(C)/C=N/C(=S)Nc1cc(Cl)cc(Cl)c1	0%	-19%	-33%	·	-2
Cc1cccc(Nc2nc(NCCCN3CCOCC3)nc(N)c2[N+](=O)[O-])c1	-3%	-8%	?	i	-80*
Cc1nn(CC(=O)N2CCN(c3ccccc3F)CC2)c(=O)c2cccn12	·	12%	·	·	·

Screening results as filed in PubChem BioAssay.
